High-throughput results deposited in PubChem BioAssay by National Center for Advancing Translational Sciences (NCATS).
AmpC inh detg – inhibitors of E. coli AmpC beta-lactamase with detergent | AmpC hydrolysis of nitrocefin, absorbance 480 nm, 0.01% Triton | 370,000 compounds, 0.041% hits | AID 485294 | P00811 | Potency, µM (highest dose often 114 µM), without a hit: top-dose activity change, negative = inhibition, actives largely listed as inhibitors;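 note: 0% = no-compound wells and -100% = no-enzyme wells; nearly all actives have a fitted effect of over 25% in size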
Target sequence (P00811 whole entry, looked up): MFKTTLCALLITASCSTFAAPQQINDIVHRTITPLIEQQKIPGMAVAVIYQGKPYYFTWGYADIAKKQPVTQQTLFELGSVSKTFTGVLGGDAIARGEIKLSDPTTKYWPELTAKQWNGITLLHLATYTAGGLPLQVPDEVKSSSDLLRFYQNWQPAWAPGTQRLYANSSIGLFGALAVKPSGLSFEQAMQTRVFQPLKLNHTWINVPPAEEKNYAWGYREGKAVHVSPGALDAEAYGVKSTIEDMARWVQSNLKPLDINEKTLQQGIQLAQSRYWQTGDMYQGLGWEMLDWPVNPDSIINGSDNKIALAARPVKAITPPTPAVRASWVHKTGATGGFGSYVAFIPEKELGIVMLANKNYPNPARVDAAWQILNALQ
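AmpC (5.3 nM in the dispensed reagent) in 20 mM phosphate pH 7.0 with 0.01% (detergent screen) or 0.0001% Triton X-100 was preincubated with compounds for 15 min at room temperature. Nitrocefin was then added from an 800 uM solution, and hydrolysis was followed at 480 nm.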
FBPA Giardia inh – Giardia lamblia aldolase inhibition | 290,000 compounds, 0.71% hits | AID 2451 | A8B2U2 | purified Giardia FBPA | Potency, µM (doses to about 59.6 µM), for inactives: at the highest dose activity, negative = inhibition, hits mostly inhibitors; note: nearly all actives have a fitted effect of over 55% in size
Target sequence (A8B2U2 whole entry, looked up): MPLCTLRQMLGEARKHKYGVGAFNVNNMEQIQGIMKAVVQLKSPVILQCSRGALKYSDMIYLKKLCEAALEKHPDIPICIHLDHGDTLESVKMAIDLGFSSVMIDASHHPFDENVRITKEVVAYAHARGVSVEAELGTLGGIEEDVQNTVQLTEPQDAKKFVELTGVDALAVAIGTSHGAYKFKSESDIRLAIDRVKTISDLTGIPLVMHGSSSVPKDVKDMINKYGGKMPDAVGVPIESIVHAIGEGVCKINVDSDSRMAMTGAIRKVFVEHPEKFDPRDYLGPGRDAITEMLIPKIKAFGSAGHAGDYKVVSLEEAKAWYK
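40 nM FBPA preincubated 10 min at RT with compound (up to 57.5 uM final), then substrate plus GAPDH/TPI/NAD/arsenate coupling and diaphorase/resazurin added. Fluorescence read after 20 min at RT, 525/598 nm.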
Sm TGR inh – S. mansoni TGR enzyme inhibition; Q962Y6; purified TGR, DTNB reduction, TNB absorbance 405 nm; 360,000 compounds, 3% hits; Potency, µM (series often up to 114 µM), without a hit: at the top dose activity change, negative = inhibition, most hits filed as inhibitors; note: nearly all actives have a fitted effect of over 60% in size
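Kinetic colorimetric format: TGR-catalysed, NADPH-driven DTNB reduction monitored via TNB absorbance. Enzyme dispensed at 20 nM; compound exposure 15 min at room temperature before reaction start.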
AmpC no deterg – AmpC beta-lactamase inhibition without detergent. P00811. AmpC nitrocefin hydrolysis, absorbance 480 nm, 0.0001% Triton. Potency, µM (titrated, usually from 57.1 µM), for inactives: at the highest dose activity change, negative = inhibition, usual class: inhibitors. 330,000 compounds, 0.52% hits. AID 485341;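 note: plate controls were no compound for no effect and no enzyme for full effect; nearly all actives have a fitted effect of over 20% in size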
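20 mM phosphate pH 7.0 + 0.01% (detergent screen) or 0.0001% Triton X-100; 5.3 nM AmpC reagent; cpd preinc 15 min RT; nitrocefin (800 uM stock) to start; A480 q20 s × 4 min; Activity was normalised to no-enzyme and no-compound control wells.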
* hit, by the source's call; u = inconclusive; x = not tested or not shown; [ ] = remark or other dose. Only some compounds are listed: those with a hit (about 3.6% of all), similar ones and a draw of the others. Calls come from the whole dose curve; as a rule, active = well fitted curve in the direction sought with a large enough effect; inconclusive = small, poorly fitted or top-dose-only effect, or another doubt; inactive = no such curve, though single readings can be large; an effect the other way counts as inactive or inconclusive. Unless noted, % is set by controls: 0 for no effect and ±100 for the full control effect; potency is the fitted concentration of half-maximal effect.

SMILES	AmpC inh detg	FBPA Giardia inh	Sm TGR inh	AmpC no deterg
COc1ccc(C2=CC3=C(Br)C(=O)C(C)(OC(=O)c4ccc(Cl)nc4)C(=O)C3=CO2)cc1 (configuration not stated)	0%	-12%	10µM*	-48%
COc1ccc(N2CCN(C(=O)CN3c4cccc5cccc(c45)S3(=O)=O)CC2)cc1	x	x	x	-18%
O=C(CSc1nc2c([nH]c3ccccc32)c(=O)n1-c1ccc(F)cc1)NCc1ccco1	7%	7%	-5%	22µM*
CC1(C)CC(=O)C(CC2C(=O)CC(C)(C)CC2=O)C(=O)C1	2%	-8%	2µM*	-8%
Cc1ccc2oc(C(=O)N(C)Cc3ccc(C)o3)c(C)c2c1	-9%	-16%	2.2µM*	19%
Cc1ccc(NC(=O)CN2C(=O)NC(Cc3c[nH]c4ccccc34)C2=O)cc1 (configuration not stated)	u	x	-14%	-24%
CN(CC(=O)Nc1ccc(N2CCOCC2)cc1)Cc1c(O)ccc2ccccc12	-2%	u	0.4µM*	-3%
O=C(O)c1ccccc1N/N=C/c1c(Sc2nnnn2-c2ccccc2)nc2ccccn2c1=O	4%	9%	40µM*	-35%
CNC(=O)c1c[nH]c2ccc(S(=O)(=O)Nc3cccc(SC)c3)cc2c1=O	-13%	17%	13%	-54%
CCOc1ccc(-n2ccnc2SCC(=O)Nc2cc(C)on2)cc1	1%	7%	-1%	-20%
Cc1cccc(N(Cc2ccccc2)C(=O)CCl)c1	-12%	7%	14µM*	-13%
CCOc1ccc(NC(=O)CN(C)C(=O)C2CC(=O)N(Cc3ccco3)C2)cc1OCC (configuration not stated)	u	x	45µM*	0%
CCCC(=O)C1=C(c2ccc(C)cc2)N(C(=O)CCC)n2cnnc2S1	0%	x	-2%	x
S=C(NCCc1ccccc1)Nc1ccccc1Cl	-4%	0%	-13%	-29%
CC1(C)CC(=O)C([C@H]2C3=C(CC(C)(C)CC3=O)Oc3ccccc32)C(=O)C1	x	5%	x	x
Cc1cc(NS(=O)(=O)c2ccccc2)cc(Cl)c1O	-6%	-17%	u	-43%
NC(=O)C1CCN(C2=C(NS(=O)(=O)c3ccc(Cl)cc3)C(=O)c3ccccc3C2=O)CC1	-1%	u	11µM*	80%
COCCn1c(-c2ccc(-c3ccc([N+](=O)[O-])cc3Br)o2)nc2c1c(=O)[nH]c(=O)n2CC(C)C	-1%	-9%	45µM*	-43%[11.4 µM]
OC1(c2ccc(Br)cc2)CCNCC1	-15%	2%	50µM*	-12%
COc1ccc(S(=O)(=O)NCC(=O)N(CC(=O)NCc2ccco2)Cc2ccccc2)cc1	-1%	-6%	-1%	-26%
CCOc1ccc(-n2c(SCC(=O)N3CCc4ccccc43)nc3c([nH]c4ccccc43)c2=O)cc1	3%	x	8%	x
O=C(NC1CCC(O)CC1)c1ccc(-c2ccc([N+](=O)[O-])cc2)o1 (configuration not stated)	-14%	-3%	1.4µM*	-7%
Cc1nc2cc(-c3cccc(F)c3)nn2c(C)c1CCC(=O)NCCc1ccccc1	-4%	x	22µM*	x
O=C1NCCN(Cc2ccc(Cl)c(F)c2)C1CC(=O)N1CCCCO1 (configuration not stated)	-7%	u	25µM*	0%
CN1CCN(c2ccc(C(=O)NC3CCCCC3)cc2[N+](=O)[O-])CC1	-3%	2%	7%	-43%
SMILES	AmpC inh detg	FBPA Giardia inh	Sm TGR inh	AmpC no deterg
CCN1CCN(C(c2ccc(OC)cc2)c2c(O)cc(C)n(Cc3ccco3)c2=O)CC1 (configuration not stated)	-1%	x	5.6µM*	x
CCOc1ccc(NC(=O)Nc2cccnc2)cc1	5%	-5%	8%	-14%
CCc1noc(C)c1C(=O)NNC(=O)c1ccccc1Cl	4%	x	-6%	-6%
CCN(CC)S(=O)(=O)c1ccc2nc(CCl)[nH]c2c1	-7%	-5%	40µM*	-20%
COc1ccc2c(c1)c1c(c(=O)n(-c3ccccc3C)c(=O)n1CC(=O)N1CCCC1)n2C	-6%	x	-4%	x
O=c1c(NCc2cccs2)nccn1-c1ccc(F)cc1	2%	x	u	x
COCCNC(=O)C(=O)Nc1cccc(Br)c1	u	0%	-7%	-18%
CCN(CC)c1ccc(C(=O)NNC(=O)CCl)cc1	-4%	u	20µM*	-42%
CC1CC(C)CN(C(=O)COC(=O)c2cc3ccccc3oc2=O)C1 (configuration not stated)	x	x	x	-9%
Cc1cc2nc3c(nc2cc1C)C(O)=C3O	2%	-1%	14µM*	-19%
CC(C)(C)OC(=O)N1CCC(c2c(C(=O)O)cnn2-c2ccccc2)CC1	-9%	-6%	-3%	-13%
COc1ccc(-c2nnn(CC(=O)N(CC(=O)NC3CCCC3)c3ccccc3F)n2)cc1OC	-13%	5%	-3%	51%
COc1ccc(N2CC(C(=O)OCC(=O)c3ccccc3)CC2=O)cc1 (configuration not stated)	u	10%	-29%	14%
CC(=O)Nc1c2c(nn1-c1ccccc1C)CS(=O)C2 (configuration not stated)	-8%	1%	50µM*	-10%
COc1ccc(S(=O)(=O)N2CCCN(CC(=O)Nc3ccccc3F)CC2)cc1	-14%	9%	-9%	18%
CCC(Cn1nnc2ccccc2c1=O)NC(=O)Nc1ccc(C)cc1C (configuration not stated)	12%	x	-3%	x
Cc1cc(NS(=O)(=O)c2ccc(NC(=S)NC(=O)c3ccccc3)cc2)no1	-7%	0%	50µM*	-30%
CCCc1cc(=O)[nH]c2nnc(SCC(=O)NC3CCCC3)n12	u	x	1%	18µM*
COc1ccc(-n2nnnc2C2CCN(S(=O)(=O)c3cccc(C(F)(F)F)c3)CC2)cc1	2%	x	2%	x
CCOc1ccc(NC(=O)C(=O)c2cc(C)n(-c3cc(C)cc(C)c3)c2C)cc1	10%	x	1%	x
Cc1ccnc(NC(c2ccccn2)c2c(C)[nH]c3ccccc23)c1 (configuration not stated)	-7%	0%	0.28µM*	-1%[2.29 µM]
CC(=O)N(Cc1ccc2c(c1)OCO2)C1CC(=O)N(CCc2ccccc2)C1=O (configuration not stated)	-15%	4%	22µM*	15%
Oc1c(C=NCc2ccc(F)cc2)[nH]c2ccc(Br)c(Cl)c12	-4%	u	32µM*	-44%
CCOc1cccc(C(=O)NC(=S)Nc2cccnc2)c1	u	u	45µM*	-28%
COCc1cc(C)nc2sc(C(=O)Nc3cc(C)ccc3F)c(N)c12	20%	x	-4%	x
SMILES	AmpC inh detg	FBPA Giardia inh	Sm TGR inh	AmpC no deterg
CCOc1ccc(N2C(=O)CC(SCCN)C2=O)cc1 (configuration not stated)	u	-24%	u	-2%
COc1cccc(-c2ccc(SCC(=O)NCCc3ccccc3)nn2)c1	-7%	1%	-5%	-26%
COc1ccc(C(=O)N(C)Cc2ccccn2)cc1OC1CCN(C(C)C)CC1	7%	x	-3%	-15%
CCOC(=O)c1sc(S(C)=O)c2c1CCc1conc1-2 (configuration not stated)	-2%	u	1µM*	-10%
CN1CCc2nc(SCC(=O)Nc3ccc(OC(F)(F)F)cc3)c(C#N)c(-c3cccs3)c2C1	-6%	u	35µM*	4%
COc1cc(NC2c3ncccc3C(=O)N2Cc2ccco2)cc(OC)c1 (configuration not stated)	1%	-28%	45µM*	14%
